According to the supplement of paper PMC3334620:
The full ranking holds about 33,000 sequences; the median of “E-score (-0.5 to 0.5)” is about -0.0059, and the highest 2% start at about 0.26. What follows is part of a selection rich in the highest values, with near analogues and random picks from the rest.

molecular target: T1, Cin5 (UniProt P40917); test: PBM E-score (8-mer binding enrichment) (E-score (-0.5 to 0.5)); higher = stronger / more preferred TF binding; conditions: protein concentration: 100 nM; construct: GST-full length
T1 sequence: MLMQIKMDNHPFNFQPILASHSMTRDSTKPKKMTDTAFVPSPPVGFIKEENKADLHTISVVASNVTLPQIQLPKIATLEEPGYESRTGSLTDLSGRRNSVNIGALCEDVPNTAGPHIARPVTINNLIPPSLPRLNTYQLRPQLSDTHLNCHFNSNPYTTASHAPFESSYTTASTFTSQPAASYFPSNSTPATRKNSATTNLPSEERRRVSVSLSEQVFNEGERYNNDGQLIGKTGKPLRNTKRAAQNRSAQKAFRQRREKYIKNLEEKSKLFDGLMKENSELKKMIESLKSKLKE
Procedure: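 Universal 'all 10-mer' protein binding microarrays (Agilent AMADID 015681) probed with GST-tagged S. cerevisiae TFs (full-length or DBD) made by in vitro transcription/translation (PURExpress), about 100-200 nM. Bound TF was detected with fluorescent anti-GST. Each ungapped 8-mer (which stands for itself and its reverse complement) is scored by the PBM enrichment score (E-score), a modified Wilcoxon-Mann-Whitney statistic from -0.5 to +0.5, computed with the Universal PBM Analysis Suite. Scale: above 0.35 generally sequence-specific binding.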

Sequence	PBM E-score
AACGATGT	0.0581
ACCGCCAA	-0.0388
GCATAATA	0.235
GATAATAA	0.199
CATTACGC	0.0481
AGCCTTGC	-0.0563
CGGCATGA	0.123
TAATATCA	0.26
GGCTCTAA	0.0226
GTTATCAA	0.0472
AAATCCAC	0.0254
ATGACGTG	0.191
TCCCTTAA	-0.186
AAATAGAG	-0.0761
GAGTAATA	0.26
CAGGCAAC	-0.0103
AGTGCCCA	0.0274
CATATTTC	0.0909
ATAGCTAA	0.0506
AATAATAT	0.356
ATTGCTTG	0.177
GTTAACAA	0.17
GGAGGGGA	-0.0844

Sequence	PBM E-score
CCTTAGGA	0.0118
AAAATGGG	-0.0874
AGTAGATA	0.306
GGAAACTA	-0.105
ATTATGCG	0.338
ACATAAGG	0.194
ACCTAATC	0.311
CAATAATA	0.276
CGGAGCTC	-0.269
GGTGCTTA	0.0985
AACGCGAT	0.0765
ATTACTTA	0.411
GTGACACA	0.096
ACCATACC	-0.0386
AAAATCCT	-0.223
CAAAGAAA	0.0585
ACATAAGT	0.195
CTATGAAA	0.0722
AGACCTTC	-0.134
TACATTAA	0.262
GGCTTTTA	-0.223
GAAAGAAA	0.283
AAGTTGTC	0.127

Sequence	PBM E-score
AATAGATA	0.269
CGATATGA	0.0193
CCCTCGGC	-0.217
ACATAAGA	0.3
CTCCACAC	-0.0294
TACTTCGA	0.183
AATATTGT	0.28
CGAGCTCG	0.0762
ACTAATCA	0.264
AATAACAC	0.247
GCGATTAA	0.209
CGCTTACA	0.315
ACGTAATG	0.334
ATTATCAG	0.119
AGTAATGA	0.13
AAGAGAAG	-0.0313
CTGCCAAA	-0.065
CCAGATTA	0.225
ATCCGCGA	0.015
CATGGGGA	-0.0804
CTATTACA	0.181
TGATAAAA	0.0968
AATAATTG	0.0887

Sequence	PBM E-score
TGATTACA	0.301
CACGGGCC	-0.296
ATTTAATA	0.295
TAATGAGA	0.0551
AGTATATC	0.126
GTATCATA	0.274
GATTCTCC	-0.134
AACAAATG	0.0424
GATAATTA	0.218
CCGGCGTC	-0.0574
CGGGATTC	0.0661
CGCATCGC	-0.195
AAGGATAG	0.0333
AAAAATCT	0.0604
GAACATAA	0.198
TAGTATCA	0.296
CCGGAGTC	0.014
AACTCCCT	-0.142
GGCTGTCA	-0.21
CCATAAAA	0.0525
ATAGTAGA	0.139
GTATAACA	0.126
ATCTAGAC	-0.125

Sequence	PBM E-score
GGATGCAA	-0.0522
ACTTAGAC	0.0559
GTTCGACA	0.0859
AACAAGTA	0.0249
CAAGCGAA	0.187
CCACCGGA	0.0953
AGCGAGCC	-0.0601
AGGCTTGA	-0.0503
ATCGGTGA	0.103
AGCACGAT	0.0861
ATGCGCAT	0.332
GCCCAGTA	-0.0745
CCCGAGTA	0.15
AATGATTA	0.335
AAGCTAGA	-0.0103
AATCATAT	0.193
CCAGTCCC	-0.0959
AACATTAA	0.114
AATGTAAC	0.117
TGGAGCCA	-0.184
ACCAATAT	0.323
